Pf growth 48h: Primary qHTS for delayed death inhibitors of the malarial parasite plastid, 48 hour incubation; P. falciparum luciferase growth in erythrocytes, 48 h; actives 5.9% (n = 310,000); AID 504832, 2011; Potency, µM (highest dose often 28.7 µM), for the others: at the top dose activity change, negative = inhibition, usual class: inhibitors; note: potency is the fitted concentration of half-maximal effect
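Here the parasites carry a stable luciferase gene and grow inside erythrocytes in Albumax-based RPMI medium with compound for one erythrocytic cycle. Activity is scored as loss of luminescent signal.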
FBPA Giardia inh: qHTS Assay for Inhibitors of Fructose-1,6-bisphosphate Aldolase from Giardia Lamblia; purified Giardia FBPA; Potency, µM (titrated, usually from 59.6 µM), without a hit: top-dose activity, negative = inhibition, actives largely listed as inhibitors; A8B2U2; AID 2451, 2010; actives 0.71% (n = 290,000); note: potency is the fitted concentration of half-maximal effect; nearly all actives have a fitted effect of over 55% in size
Target sequence (A8B2U2 whole entry, looked up): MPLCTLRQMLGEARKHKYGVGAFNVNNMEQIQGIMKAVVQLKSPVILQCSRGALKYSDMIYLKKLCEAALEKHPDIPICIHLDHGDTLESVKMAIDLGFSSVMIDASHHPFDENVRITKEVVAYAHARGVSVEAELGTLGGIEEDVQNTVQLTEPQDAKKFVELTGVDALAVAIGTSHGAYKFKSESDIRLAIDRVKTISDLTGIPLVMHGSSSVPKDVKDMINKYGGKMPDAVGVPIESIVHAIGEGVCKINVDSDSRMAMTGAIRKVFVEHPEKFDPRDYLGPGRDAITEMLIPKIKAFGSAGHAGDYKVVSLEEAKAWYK
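Giardia FBPA (40 nM reagent) was preincubated 10 min at RT with compound (up to 57.5 uM final), then substrate plus GAPDH/TPI/NAD/arsenate coupling system with diaphorase/resazurin was added; resorufin fluorescence (525/598 nm) was read after 20 min.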
Sm TGR block: qHTS Assay for the Inhibitors of Schistosoma Mansoni Peroxiredoxins. purified TGR, DTNB reduction, TNB absorbance 405 nm. Potency, µM (top dose mostly 114 µM), for inactives: at the highest dose activity change, negative = inhibition, most hits filed as inhibitors. actives 3% (n = 360,000). AID 485364, 2010; note: potency is the fitted concentration of half-maximal effect; nearly all actives have a fitted effect of over 60% in size
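TGR 20 nM + NADPH 100 uM (dispensed conc.), cpd preinc 15 min RT; start with NADPH (500 uM addition) then DTNB (15 mM addition). Kinetic TNB absorbance, 405 nm filter. Four-parameter Hill fit across titration.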
Pf growth 96h: Primary qHTS for delayed death inhibitors of the malarial parasite plastid, 96 hour incubation; P. falciparum luciferase reporter growth, 96 h; Potency, µM (highest dose often 28.7 µM), inactives show at the highest dose activity change, negative = inhibition, hits mostly inhibitors; actives 6.9% (n = 320,000); note: potency is the fitted concentration of half-maximal effect
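P. falciparum expressing integrated firefly luciferase grown in erythrocytes (2% hematocrit, 0.05% parasitemia final) with compounds for 96 hours at 37 C, 5% CO2. Growth inhibition read as loss of luminescence after adding luciferase detection reagent.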
HCMV inh: qHTS Assay for inhibitors of the human cytomegalovirus (HCMV); activity change, negative = inhibition, % at 57.5 µM; AID 1259415, 2018; HFF cells, HCMV-luciferase reporter, 72 h; active compounds read low; actives 4.5% (n = 410,000); in the data active = activity change below about -60%; inconclusive = no clear call, values can overlap the other calls; inactive = above about -39%
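Two-dose cell screen: HFF monolayers treated with compounds and infected with luciferase-expressing HCMV at 1 PFU/cell, 72 h at 37C, then lysed for luciferase measurement.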
* hit, by the source's call; u = inconclusive; x = not tested or not shown; ! = not confirmed by another sample; [ ] = remark or other dose. Shown are actives, neighbours in structure and some others; about 14% of the full set was active somewhere. Unless noted, calls come from the whole dose curve; as a rule, active = well fitted curve in the direction sought with a large enough effect; inconclusive = small, poorly fitted or top-dose-only effect, or another doubt; inactive = no such curve, though single readings can be large; an effect the other way counts as inactive or inconclusive. % is set by controls: 0 for no effect and ±100 for the full control effect.

SMILES | Pf growth 48h | FBPA Giardia inh | Sm TGR block | Pf growth 96h | HCMV inh
Cc1c(C(=O)NN2CCCCC2)nn(-c2ccc(Cl)cc2Cl)c1-c1ccc(Cl)cc1 | u | x | x | 8.5µM* | u
Cc1ccc(OCC(=O)OCc2cc(=O)n3nc(-c4cccs4)sc3n2)cc1C | x | x | -2% | x | 6
O=C(NC1CCN(S(=O)(=O)c2ccccc2)CC1)c1ccc(F)cc1 | 6% | -2% | 8% | u | -14
CC(CCN1C(Nc2ccccc2)=NC[C@@H]1Cc1ccccc1)c1ccccc1 (stereo partly drawn) | u | 19% | 2% | u | -61*
Cc1cccc(COC[C@H](Cc2ccccc2)N2CCN(C(=O)c3ccc(Cl)c(Cl)c3)CCC2=O)c1 | x | x | x | x | -9
Cc1cccc(-c2noc(-c3ccc(NCc4ccccc4)c([N+](=O)[O-])c3)n2)c1 | x | x | -4% | x | 11
c1ccc(CSc2ncnc3sccc23)cc1 | 9% | 5% | -11% | -24% | 35
COc1ccc(OC)c(NC2=C(c3ccccc3)C(=O)c3ccccc32)c1 | x | x | 35µM* | x | -63*
Cc1ccc2c(c1)c1c(c(=O)n(-c3cccc(Cl)c3)c(=O)n1CC(=O)Nc1c(C)cccc1C)n2C | x | x | -6% | x | 6
C[C@@]12C(=O)OC(=O)[C@]1(C)C1CCC2O1 | 2.9µM* | x | -2% | 1.9µM* | -99*
Cc1ccccc1N/C(=C(/C(Cl)=C(Cl)Cl)[N+](=O)[O-])n1nnc2ccccc21 | 7% | u | 14µM* | u | 30
CC(NC(=O)/C=C/c1ccco1)c1nc2ccccc2n1Cc1cccc(Cl)c1 (stereo not drawn) | 13µM* | 0% | 14µM* | u | -26
COC(=O)COn1c(-n2nc(C)cc2C)nc2ccccc2c1=O | 9.3µM* | 2% | -9% | x | 5
O=C(NCc1cccc(C(F)(F)F)c1)O[C@H]1CC[C@@]23CCCN2C(=O)CCC[C@H]3[C@H]1Cc1ccccc1 | x | x | x | x | -17
COc1ccc(NC(=O)CN2CCc3ccccc3C2)cc1OC | u | 1% | 4% | 17% | 51
Cc1cc(Nc2ccc(F)cc2)nc(N)n1 | u | 0% | -23% | 9.3µM* | -1
O=c1[nH]c2cc(Cl)cc([N+](=O)[O-])c2c2ccc(Cl)cc12 | x | x | x | x | -22
COc1ccc(NC(=O)CSc2nc(-c3cccs3)cc(C(F)(F)F)n2)cc1OC | x | x | 5% | x | -69*
CCc1ccc(/C=C2\SC(=S)N(CCC(=O)N3CCN(C)CC3)C2=O)cc1 | -8% | 0% | 5% | -20% | -36
Cc1ccc2c(c1)CCCN2C(=O)CCc1nc2ccccc2c(=O)[nH]1 | u | x | -4% | u | 4
CCCCCOc1ccc(Cn2c(=O)oc3ccccc32)cc1 | x | x | 9% | x | -12
CCn1cc([N+](=O)[O-])c(C(=O)Nc2ccn(C34CC5CC(CC(C5)C3)C4)n2)n1 | 1% | -1% | -9% | -1% | -32
COC(=O)C1=C(C)NC(=O)/C1=C\c1cc(C)n(-c2ccc(F)cc2)c1C | 8% | u | x | u | 9
COC(=O)C(NC(=O)c1ccc(F)cc1)(Nc1ncc(S(=O)(=O)c2ccc([N+](=O)[O-])cc2)s1)C(F)(F)F (stereo not drawn) | u | -6% | 2% | 13µM* | -1
CCOC(=O)N1CCC(NC(=O)c2cnn(-c3cccc(F)c3)c2-n2cccc2)CC1 | x | x | -2% | x | 0
SMILES | Pf growth 48h | FBPA Giardia inh | Sm TGR block | Pf growth 96h | HCMV inh
O=[N+]([O-])c1ccc(Oc2ccc(OCc3ccccc3)cc2)nc1 | x | 1% | -4% | 7% | -35
Cc1ccc(-n2ncc3c(N4CCC5(CC4)OCCO5)ncnc32)c(C)c1 | x | 1% | -3% | 5.2µM* | 54
NS(=O)(=O)c1ccc(N2N=C(c3ccccc3)CC2c2ccc(Br)cc2)cc1 (stereo not drawn) | x | x | x | x | 15
COc1ccc(OCC(=O)Nc2c(C(=O)N(CCN(C)C)Cc3ccco3)oc3ccccc23)cc1 | u | 9% | -9% | 10µM* | u
CCOc1ccc(-c2nnn(CC(=O)Nc3cccc(OC)c3)n2)cc1OCC | -23% | -9% | 7% | 12µM* | 27
Cc1ccc(S(=O)(=O)c2nc(-c3ccccc3)oc2NCCCN2CCOCC2)cc1 | u | -8% | -22% | -28% | 13
Cc1ccccc1NC(=S)Nc1cccc2cnccc12 | 5.2µM* | 2µM* | u | 9.3µM* | -65*
CN(C)S(=O)(=O)N1CCC(Oc2ccc(C(=O)NCC(C)(C)CO)cc2)CC1 | -17% | 1% | 4% | 1.7µM* | -64*
CCc1noc(C)c1C(=O)Nc1nc(-c2cc(C)ccc2C)c(C)s1 | u | 3% | 11% | 10µM* | -4
CCSC1=NC(C)(C)C=C(C)N1 | 16% | 2% | -4% | -2% | -22
CN1CCN(c2c(F)cc3c(=O)c(C(=O)O)cn4c3c2OCN4C)CC1 | -30% | -21% | 2% | 15µM*! | -31
O=C(c1cccc(F)c1)N1CCN(Cc2ccc3c(c2)OCO3)CC1 | u | u | 7% | 19% | -7
CCN1CCCC1CNCc1ccccc1OCc1ccc(F)cc1 (stereo not drawn) | 10µM* | -11% | -14% | x | -8
O=C(Nc1ccc2nc(SCC(=O)N3CCOCC3)sc2c1)c1ccccc1Cl | x | x | -8% | x | -83*
O=[N+]([O-])c1ccccc1/C=N/n1c(C2CCCCC2)n[nH]c1=S | 20% | -2% | -15% | 17% | 6
O=C(NCc1ccc(F)cc1)c1ccc(CSCc2cccc(Cl)c2)o1 | x | x | 8% | x | 2
c1ccc(N2CCN(c3ncnc4c3nc3n4CCCC3)CC2)cc1 | x | x | 4% | x | -68*
N#Cc1ccccc1S(=O)(=O)N1CCN(C(=O)[C@@H]2CCCN2C(=O)c2cccs2)CC1 | u | x | -17% | u | u
COCCNc1nc2c(c(=O)[nH]c(=O)n2C)n1CCCc1ccccc1 | 0% | 4% | -19% | -10% | 24
COC(=O)c1ccc(C(c2c(C)n(C)n(-c3ccccc3)c2=O)c2c(C)n(C)n(-c3ccccc3)c2=O)cc1 | u | -21% | 2% | 6.6µM* | 1
COc1ccc(-c2cc(C(C)=O)c(C)n2CCC(=O)Nc2cc(Cl)ccc2C)cc1 | x | x | -2% | x | 0
O=C(NCc1ccccc1Cl)O[C@H]1CC[C@@]23CCCN2C(=O)CCC[C@H]3[C@H]1Cc1ccccc1 | x | x | x | x | -2
Nc1ncnc2c1ncn2[C@@H]1O[C@H](C(=O)N[C@@H](CO)Cc2ccccc2)[C@@H](O)[C@H]1O | x | x | x | x | -9
CCC(C)[C@H](NS(=O)(=O)c1ccc(F)cc1Br)C(=O)OC (stereo partly drawn) | x | x | x | x | -19
CC[C@H](C)C(C(=O)N1CCN(C(=O)OC(C)(C)C)CC1)n1cc(C(CC(C)C)NC(=O)OC(C)(C)C)nn1 (stereo partly drawn) | u | 0% | -3% | 2.3µM* | 12

Screening data: PubChem, National Center for Advancing Translational Sciences (NCATS)
